# Giardia killer: Giardia lamblia killing | Giardia lamblia trophozoite viability | activity change, % at 7.66 µM, hits read low | 340,000 compounds, 0.15% hits | AID 540267; in the data active means activity change below about -80%; inconclusive means between about -30% and that limit;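 further: parasites exposed to compound for two days anaerobically before the ATP read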
#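 Giardia trophozoites, 100 cells per well, were exposed to compounds for 48 hrs at 37 deg C under anaerobic conditions; viability was then read as ATP content by bioluminescence after 15-30 min at room temperature.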
# ASM inhibitor: blocks human secretory acid sphingomyelinase; P17405; placental ASM, HMU-PC fluorogenic substrate, 60 min; Potency, µM (doses to about 57.5 µM), actives largely listed as inhibitors; 340,000 compounds, 0.006% hits
# Target sequence (P17405 47-631 limits assumed): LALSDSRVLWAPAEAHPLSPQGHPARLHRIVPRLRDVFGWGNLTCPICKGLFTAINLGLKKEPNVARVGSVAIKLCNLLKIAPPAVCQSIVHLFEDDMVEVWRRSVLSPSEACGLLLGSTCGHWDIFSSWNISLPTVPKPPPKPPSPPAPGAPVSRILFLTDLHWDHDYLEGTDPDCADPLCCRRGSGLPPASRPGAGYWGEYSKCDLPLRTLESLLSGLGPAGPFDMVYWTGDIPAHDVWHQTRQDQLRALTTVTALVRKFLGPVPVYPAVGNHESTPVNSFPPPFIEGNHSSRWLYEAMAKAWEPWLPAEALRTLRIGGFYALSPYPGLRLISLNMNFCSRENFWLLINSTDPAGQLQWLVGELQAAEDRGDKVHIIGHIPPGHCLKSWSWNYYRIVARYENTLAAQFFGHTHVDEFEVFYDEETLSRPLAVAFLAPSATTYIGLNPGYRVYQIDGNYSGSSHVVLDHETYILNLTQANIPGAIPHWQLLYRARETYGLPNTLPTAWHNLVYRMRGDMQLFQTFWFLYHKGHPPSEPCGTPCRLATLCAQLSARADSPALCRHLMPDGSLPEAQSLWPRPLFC
#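 Steps: dispense placental human ASM, pin compound, wait 10 min at room temperature, add HMU-PC0 substrate at 9 uM final, incubate 60 min at 37 °C, add stop solution raising pH to 10, read fluorescence.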
# SW480 rereplic: DNA re-replication induction in SW480 cells. SW480 DNA re-replication, Hoechst DNA content imaging, 48 h. Potency, µM (series often up to 46.1 µM), actives largely listed as activators. 340,000 compounds, 1.8% hits. AID 624297; further: nearly all actives have a fitted effect of over 55% in size
#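 First, 250 cells per well were seeded. Next, compound or vehicle (23 nL) was pinned in, plates sat 48 hr at 37 C. Finally Hoechst was added for 40 min before fluorescence scanning.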
# KB-V1 MDR tox: KB-V1 MDR subline cytotoxicity; KB-V1 MDR cells viability, CellTiter-Glo, 72 h; Potency, µM (titrated, usually from 46.1 µM), hits mostly cytotoxic; 400,000 compounds, 3.4% hits; further: nearly all actives have a fitted effect of over 60% in size
#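 Compound-treated KB-V1 multidrug-resistant cells, 72 h, 37 degrees C; viability by CellTiter-Glo. Fitted qHTS curves give the values.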
# MCF10A rerep: inducers of DNA re-replication in MCF 10A breast cells; MCF 10A DNA re-replication, Hoechst nuclear intensity, 48 h; Potency, µM (series often up to 46.1 µM), most hits filed as activators; 350,000 compounds, 2.9% hits; further: nearly all actives have a fitted effect of over 50% in size
# KB-3-1 tox: KB-3-1 parental cell cytotoxicity. KB-3-1 viability, CellTiter-Glo ATP luminescence, 72 h. Potency, µM (top dose mostly 46.1 µM), actives largely listed as cytotoxic. 400,000 compounds, 1.4% hits. AID 1347075; further: nearly all actives have a fitted effect of over 60% in size
#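 Here the drug-naive KB-3-1 line serves as comparator for MDR sub-line selectivity; cells received compound titrations, 72 h at 37 °C, then CellTiter-Glo readout.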
# Hits are given with their value; i = inactive; ? = inconclusive; nt = no result shown. In the library only some 6.9% were active in any assay of this set; here they are far more common. Unless noted, the call rests on the fitted dose curve; in most records, active means well fitted curve in the direction sought with a large enough effect; inconclusive means small, poorly fitted or top-dose-only effect, or another doubt; inactive means no such curve, though single readings can be large; an effect the other way counts as inactive or inconclusive.
SMILES,Giardia killer,ASM inhibitor,SW480 rereplic,KB-V1 MDR tox,MCF10A rerep,KB-3-1 tox
Nc1cc(S(=O)(=O)Nc2ccccc2Cl)ccc1N1CCOCC1,i,i,i,i,i,?
Cc1ccc(C(=O)Nc2nccc(-c3cccs3)n2)cc1,i,i,i,i,i,i
O=c1cc(-c2ccccc2)oc2ccc(O)cc12,?,i,i,5.8µM,i,i
CCn1cc(C(=O)N(C)Cc2ccccc2)c(=O)c2cc(S(=O)(=O)N3CCCCC3)ccc21,nt,nt,nt,i,nt,i
O=C1CCSC2(C(=O)N(Cc3ccc(F)cc3)c3ccccc32)N1c1cccc(F)c1 (centres undefined),nt,nt,nt,?,nt,i
CN(C)/C=C/C(=O)c1cccc(Cl)c1,i,i,i,i,5.8µM,i
Cc1ccc(C(c2cc(Cl)c3cccnc3c2O)N2CCN(C)CC2)cc1 (centres undefined),i,i,?,i,i,?
CCCCn1c(NC(=O)c2ccccc2Cl)c(C#N)c2nc3ccccc3nc21,i,i,16.4µM,?,2.59µM,?
COc1cccc2cc(-c3nc(-c4ccccc4)c(C)s3)c(=O)oc12,i,nt,nt,?,nt,?
Cc1ccc(OCCCCN2CCCCC2)cc1,i,i,i,i,i,i
CCN(CC)C(c1ccc(F)cc1)c1nnnn1C1CCCCC1 (centres undefined),i,i,i,i,i,i
Cc1cccc(N2CCN(C(=O)CCCn3c(=S)[nH]c4cc5c(cc4c3=O)OCO5)CC2)c1C,i,i,i,3.66µM,i,i
O=S(Cc1ccc(Cl)cc1)c1ncc(CO)n1Cc1ccccc1 (centres undefined),i,i,?,i,i,16µM
COc1ccc(CN(CC(O)COCc2ccccc2)S(=O)(=O)c2ccccc2Br)cc1 (centres undefined),i,i,i,i,?,i
Clc1ccccc1Cn1nnc2c(NCCN3CCOCC3)ncnc21,i,i,i,21µM,i,i
CC(=O)N[C@@H](C)c1nc2ccccc2n1CCCN1CCN(c2nc(-c3ccc(C)cc3)cs2)CC1,i,i,i,?,i,?
Cc1ccc(-n2c3nc(=O)n(C)c(=O)c-3cc3ccccc32)cc1,i,i,?,i,i,i
O=C(CSc1ccc(-c2cccs2)nn1)Nc1ccccc1,i,i,i,12µM,i,i
O=C(Cn1ncc2c3ccccc3n(Cc3ccccc3)c2c1=O)N1CCN(c2ncccn2)CC1,i,i,i,5.2µM,i,?
CC(NCCC(c1ccccc1)c1ccccc1)c1ccccc1 (centres undefined),i,i,7.3µM,?,?,i
CC1CCc2c(sc3nnn(CC(=O)Nc4c(C(C)C)cccc4C(C)C)c(=O)c23)C1 (centres undefined),nt,nt,nt,i,nt,i
Cc1cccc(-c2ncc(CN3CCN(CCC(C)C)C(CCO)C3)cn2)c1 (centres undefined),i,i,23.1µM,?,i,i
Cc1ccc(NS(=O)(=O)c2cc(C(=O)NCCCN(C)C)ccc2Cl)cc1Cl,i,nt,?,i,?,i
O=S(=O)(Cc1ccccc1)N1CCN(c2nc(-c3cccs3)nc3ccccc23)CC1,i,nt,nt,nt,nt,nt
COc1ccccc1N1CCN(C2CCN(C(=O)c3cccc(F)c3)CC2)CC1,i,i,i,16.4µM,i,i
SMILES,Giardia killer,ASM inhibitor,SW480 rereplic,KB-V1 MDR tox,MCF10A rerep,KB-3-1 tox
O=C(Cn1cnc2ccccc2c1=O)N1CCN(Cc2ccccc2)CC1,i,i,i,23µM,i,i
Cc1ccc(C(=O)c2oc3nc(C)cc(C)c3c2N)cc1,i,i,?,?,9.2µM,i
O=S(=O)(c1cccc(C(F)(F)F)c1)N1CCN(c2nc(-c3ccccc3)nc3ccccc23)CC1,i,nt,nt,i,nt,i
O=C(CCN1C(=O)c2ccccc2C1=O)N1CCN(Cc2ccccc2)CC1,i,i,i,i,i,i
CCOC(=O)C1=C(C)NC(SCC(=O)OC)=C(C#N)C1c1ccc(C(=O)OC)cc1 (centres undefined),i,i,i,i,?,i
CCCCOCCCNC(=O)C[C@@H]1C[C@@]2(C(=O)OCC)CCC=C2N(Cc2ccc(Cl)cc2Cl)C1=O,nt,nt,nt,18µM,nt,?
COc1ccccc1/C=C/C(=O)NCC(=O)N=Nc1c(O)[nH]c2ccccc12,i,i,i,i,i,i
Cc1cc(NC(c2cccnc2)c2ccc3cccnc3c2O)no1 (centres undefined),i,i,1.5µM,?,10µM,?
Nc1nonc1-n1nnc(C(=O)N/N=C/c2cccnc2)c1CSC1=NCCS1,i,i,i,i,18µM,i

# Source: PubChem (National Center for Advancing Translational Sciences (NCATS))
